Results filed as inconclusive are left out. Unmarked numbers belong to inactive results. The source made the active and inactive calls. The call rests on the fitted dose curve; in most records, active means well fitted cell-killing curve with a large enough effect; inconclusive means small, poorly fitted or top-dose-only effect, or effect the other way; inactive means no such curve, though single readings can be large or run the other way. *1 amine or outer side, *2 acyl side, *3 side chain or, on linkers, in order; H or OH if unused. Where a SMILES comes first, the peptide text is derived from it. Bridges are numbered along the chain shown (N, C = ends). Roman numbers before positions name the chains, in order. [ ]: non-standard residue; d: D form. Actinocin(9to1) = Cc1c2oc3c(C)ccc(C(=O)[*:1])c3nc-2c(C(=O)[*:2])c(N)c1=O; NMeV = CN[C@H](C(=O)O)C(C)C; Sar = CNCC(=O)O
Tested on: CASKI
Experiment: Confirmatory qHTS for gynecologic anti-cancer compounds from libraries of approved drugs and bioactive compounds; further: nearly all actives have a fitted effect of over 55% in size
Conditions: gynecologic cancer cell panel viability, ATPlite luminescence, 48 h; series mostly up to 57.6 µM
Excerpt: National Center for Advancing Translational Sciences [NCATS] Assay Overview: Chemotherapeutic drug responses vary from cancer to cancer and from patient to patient. These variations could be caused by a number of factors including patient genomic background, tumor mutations, tumor heterogeneity, and aspects of drug treatment. Chemotherapeutic drug resistance is also a common issue and can lead to ineffective treatment and patient death. Here we have profiled the cell killing effects of thousands of compounds to characterize the responses in three gynecological cancers, identify cancer-selective compounds, and understand the diversity of responses to these compounds from pan-cancer suppressors to single cell line selective compounds. In this assay, we screened a 7,914 compound drug library that included approved drug and bioactive compounds in six ovarian, three cervical, and two placental cancer cell lines using the ATPlite assay for cell viability. ATPlite is a luminescence based assay reliant on the conversion of a luciferase substrate to light in the presence of ATP. As a cytotoxic compound will suppress growth and decrease the number of cells, the concentration of ATP will decrease, and less light signal will be detected in the well. Hits were selected from the primary screen for follow-up confirmation. For the confirmation screens, the ovarian cancer cell lines included CAOV-3, SK-OV-3, SW 626, ES-2, PA-1, and TOV-21G. The cervical cancer cell lines included HeLa, Ca Ski, and C-33 A. The placental cancer cell lines included JEG-3 and JAR. HEK 293T cells were used as the control cell line to determine the selectivity index. The ATPlite assay was used to determine the IC50 values.
Assay Protocol Summary: 1,000 cells in 4 uL of media were dispensed into white, solid bottom 1536-well plates using a Multidrop Combi (Thermo Scientific). The Assay plates were incubated for 16 hours at 37 C with 5% CO2 in assay plates, followed by the addition of 23 nL of DMSO or drug dissolved in DMSO. . Each compound was assayed in 11 concentrations (1:3 dilution) from 57.5 uM to 0.977 nM, using the automated Wako 1536 Pin Tool workstation and incubated at 37 C with 5% CO2 48 hours. 4 uL of ATPlite, the ATP monitoring reagent, was then added to the each well of the assay plates using the Multidrop Combi reagent dispenser followed by incubation for 15 minutes at room temperature. The resulting luminescence was measured using the ViewLux plate reader.
On the % scale 0 is the no-effect control and ±100 the full control effect; potency means the concentration at half of the fitted maximal effect.

Row | Structure (SMILES) | Potency | activity change, negative = viability loss
1 | CC(C)c1nn(-c2c(Cl)cccc2Cl)c2nc(Cc3ccc(OCCO)cc3)[nH]c(=O)c12 | 0.137 µM (active) | –
2 | CN1C(=O)C(Cc2c[nH]c3ccccc23)NC1=S (stereo not given) | inactive | –
3 | Cc1ccc(NC(=O)c2ccc(CN3CCN(C)CC3)cc2)cc1Nc1nccc(-c2cccnc2)n1 | inactive | –
4 | CC(Oc1cc(-n2cnc3ccc(CN4CCN(C)CC4)cc32)sc1C(N)=O)c1ccccc1C(F)(F)F (stereo not given) | 13.7 µM (active) | –
5 | CCc1c2c(nc3ccc(O)cc13)-c1cc3c(c(=O)n1C2)COC(=O)[C@]3(O)CC | 0.153 µM (active) | –
6 | CN(C)/N=N/c1nc[nH]c1C(N)=O | inactive | –
7 | CN(C)C1CCN(C(=O)c2ccc(NC(=O)Nc3nc(N4CCOCC4)nc(N4CCOCC4)n3)cc2)CC1 | 0.273 µM (active) | –
8 | Cc1ccc(C(N)=O)cc1Nc1nccc(-c2cn(C(C)C)c3cnccc23)n1 | 17.2 µM (active) | –
9 | Cc1[nH]c2ccccc2c1CCNCc1ccc(/C=C/C(=O)NO)cc1 | 0.611 µM (active) | –
10 | CCN(CC)CCNC(=O)c1c(C)[nH]c(/C=C2\C(=O)Nc3ccc(F)cc32)c1C | 56.2 µM (active) | –
11 | CCS(=O)(=O)c1cccc(-c2cc(C(=O)NC3CCN(C)CC3)c(C)c3[nH]c4ncc(C)cc4c23)c1 | 4.76 µM (active) | –
12 | COc1cccc2c1C(=O)c1c(O)c3c(c(O)c1C2=O)C[C@@](O)(C(=O)CO)C[C@@H]3O[C@H]1C[C@H](N)[C@H](O[C@@H]2CCCCO2)[C@H](C)O1 | 17.2 µM (active) | –
13 | CNC(=O)CN1CCC(Oc2cc3c(Nc4cccc(Cl)c4F)ncnc3cc2OC)CC1 | 10.9 µM (active) | –
14 | NC(=O)Nc1cc(-c2cccc(F)c2)sc1C(=O)NC1CCCNC1 (stereo not given) | 2.17 µM (active) | –
15 | CN1CCN(Cc2ccc(NC(=O)Nc3ccc(Oc4cc(NC(=O)C5CC5)ncn4)cc3)cc2C(F)(F)F)CC1 | 0.611 µM (active) | –
16 | CC[C@@]1(O)C(=O)OCc2c1cc1n(c2=O)Cc2c-1nc1ccccc1c2/C=N/OC(C)(C)C | 0.153 µM (active) | –
17 | COc1cc(F)c(F)c(Nc2ccc(I)cc2F)c1NS(=O)(=O)C1(CC(O)CO)CC1 (stereo not given) | inactive | –
18 | CC(C)n1nc(-c2cc3cc(O)ccc3[nH]2)c2c(N)ncnc21 | 8.63 µM (active) | –
19 | C[C@]12CCC(=O)C=C1CC[C@@H]1[C@@H]2[C@@H](O)C[C@@]2(C)[C@H]1CC[C@]2(O)C(=O)CO | inactive | –
20 | Cc1ccccc1C(OCCN(C)C)c1ccccc1 (stereo not given) | inactive | –

Row | Structure (SMILES) | Potency | activity change, negative = viability loss
21 | COc1cc2c(c(OC)c1OC)-c1ccc(OC)c(=O)cc1[C@@H](NC(C)=O)CC2 | inactive | –
22 | CCS(=O)(=O)N1CCN(c2ccc(Nc3ncc(C(N)=O)c(NC4CC4)n3)cc2)CC1 | 10.9 µM (active) | –
23 | Oc1cn2c(n1)Nc1ccc(Cl)c(Cl)c1C2 | inactive | –
24 | Cc1ccc(C(=O)N(CCCN)C(c2nc3cc(Cl)ccc3c(=O)n2Cc2ccccc2)C(C)C)cc1 (stereo not given) | 27.3 µM (active) | –
25 | CN1CCCC(n2nc(Cc3ccc(Cl)cc3)c3ccccc3c2=O)CC1 (stereo not given) | inactive | –
26 | CC(Oc1ccc2[nH]nc(/C=C/c3cnn(CCO)c3)c2c1)c1c(Cl)cncc1Cl (stereo not given) | 5.44 µM (active) | –
27 | Cc1nc(Nc2n[nH]c3c2CN(C(=O)NC(CN(C)C)c2ccccc2)C3(C)C)c2sccc2n1 (stereo not given) | 3.06 µM (active) | –
28 | Cc1cnc(Nc2cccc(CN3CCOCC3)c2)nc1Nc1cccc(S(=O)(=O)NC(C)(C)C)c1 | 15.3 µM (active) | –
29 | O=C(/C=C/c1cccc(S(=O)(=O)Nc2ccccc2)c1)NO | 4.73 µM (active) | –
30 | O=c1c2ccccc2nc2n1CCc1c-2[nH]c2ccccc12 | inactive | –
31 | CC[C@H](Nc1ncnc2nc[nH]c12)c1nc2cccc(F)c2c(=O)n1-c1ccccc1 | – | -2.62% [at 10.7 µM]
32 | Cc1c2oc3c(C)ccc(C(=O)N[C@@H]4C(=O)N[C@H](C(C)C)C(=O)N5CCC[C@H]5C(=O)N(C)CC(=O)N(C)[C@@H](C(C)C)C(=O)O[C@@H]4C)c3nc-2c(C(=O)N[C@@H]2C(=O)N[C@H](C(C)C)C(=O)N3CCC[C@H]3C(=O)N(C)CC(=O)N(C)[C@@H](C(C)C)C(=O)O[C@@H]2C)c(N)c1=O (I: T[dV]P[Sar][NMeV] / II: T[dV]P[Sar][NMeV]; ester I:1-I:C, II:1-II:C; linker I:N-II:N via Actinocin(9to1)) | 0.611 µM (active) | –
33 | COC(=O)c1ccc2c(C(=Nc3ccc(N(C)C(=O)CN4CCN(C)CC4)cc3)c3ccccc3)c(O)[nH]c2c1 | inactive | –
34 | O=c1[nH]c(=O)n([C@H]2C[C@H](O)[C@@H](CO)O2)cc1Br | inactive | –
35 | Cc1cc(Nc2cc(N3CCN(C)CC3)nc(Sc3ccc(NC(=O)C4CC4)cc3)n2)n[nH]1 | inactive | –
36 | CN(c1nccc(=O)[nH]1)C1CCN(c2nc3ccccc3n2Cc2ccc(F)cc2)CC1 | inactive | –
37 | CCCC(Nc1nc(-c2ccc(NC(=O)NCC)c(OC)c2)ncc1C)c1cccnc1 (stereo not given) | inactive | –
38 | CC(C)C[C@H](NC(=O)[C@@H](NC(=O)c1cccc(-c2ccccc2)n1)[C@@H](C)O)B(O)O | 0.0611 µM (active) | –
39 | CC(C)C[C@H](NC(=O)[C@H](CCc1ccccc1)NC(=O)CN1CCOCC1)C(=O)N[C@@H](Cc1ccccc1)C(=O)N[C@@H](CC(C)C)C(=O)[C@@]1(C)CO1 | 9.68 µM (active) | –
40 | CNC(=O)c1ccccc1Sc1ccc2c(/C=C/c3ccccn3)n[nH]c2c1 | 13.7 µM (active) | –
